G9a block: G9a (human) methyltransferase inhibition; G9a H3K9 monomethylation, AlphaScreen, 2 h; 8.8% of 350,000 active; AID 504332; Q96KQ7; Potency, µM (highest dose often 102 µM), for inactives: at the top dose activity, negative = inhibition, usual class: inhibitors; note: potency is the fitted concentration of half-maximal effect; nearly all actives have a fitted effect of over 75% in size
Target sequence (Q96KQ7 913-1193 limits assumed): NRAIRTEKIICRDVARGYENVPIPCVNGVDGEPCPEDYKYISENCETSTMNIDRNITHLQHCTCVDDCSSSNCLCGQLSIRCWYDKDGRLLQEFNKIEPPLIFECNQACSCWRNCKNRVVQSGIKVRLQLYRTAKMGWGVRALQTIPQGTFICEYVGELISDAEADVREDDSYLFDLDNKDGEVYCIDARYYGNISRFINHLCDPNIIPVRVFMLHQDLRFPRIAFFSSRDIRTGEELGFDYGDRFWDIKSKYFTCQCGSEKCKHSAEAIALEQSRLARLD
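Compounds were preincubated with 20 nM G9a for 15 min, after which biotinylated H3K9 peptide (500 nM) and SAM (20 uM) started a 2 h room-temperature reaction. Monomethylated product was quantified by antibody-based AlphaScreen chemiluminescence.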
Sfp inh: Sfp phosphopantetheinyl transferase inhibition; Q9F4F7; Biochemical Sfp PPTase activity, qHTS; Potency, µM, inactives show largest response in the series, negative = inhibition, hits mostly inhibitors; 3.5% of 310,000 active; AID 1490;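 note: the enzyme is Sfp with the accession as filed and its product quenches rhodamine fluorescence; potency is the fitted concentration of half-maximal effect; 0% = enzyme reaction without inhibitor and -100% = no enzyme wells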
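After 15 min at room temperature with compound, 15 nM Sfp received 5 uM rhodamine-CoA plus 12.5 uM BHQ-2-ybbR (50 mM Hepes pH 7.6, 10 mM MgCl2). Rate came from the fluorescence difference over 30 min, ex 525/em 598 nm.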
PLK1 PBD block: inhibitors of human PLK1 polo-box domain binding; 2.8% of 360,000 active; Plk1 PBD binding of FITC phosphopeptide, fluorescence polarization; AID 720504; Potency, µM, inactives show max response, negative = inhibition, actives largely listed as inhibitors; note: potency is the fitted concentration of half-maximal effect; series mostly up to about 57 µM; nearly all actives have a fitted effect of over 65% in size
MmCpn inh: M. maripaludis TRiC chaperonin inhibition. purified Mm-Cpn ATPase, ADP Transcreener TR-FRET. Potency, µM (top dose mostly 76.9 µM), inactives show top-dose activity, negative = inhibition, actives largely listed as inhibitors. 0.031% of 330,000 active. AID 504842; note: potency is the fitted concentration of half-maximal effect; nearly all actives have a fitted effect of over 80% in size
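Compound-treated chaperonin, 25 nM final, turns over 10 uM ATP at 37°C for 30 min following a 10 min preincubation; ADP generated competes with ADP-d2 for Eu-cryptate antibody, lowering FRET.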
CCT chaperon mod: modulators of cytosolic chaperonin (CCT/TRiC) activity. purified chaperonin ATPase assay, HTRF ADP detection, 30 min. activity change, % (test concentration not listed), hits read low. 0.3% of 360,000 active; in the data active = activity change below about -30%
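TRiC at 40 or 20 nM final (batch-dependent) in 30 mM Tris pH 7.4, 100 mM KCl, 5 mM MgCl2, 1 mM DTT, with compound at single 76 uM and 10 uM ATP, 30 min at 37 deg C. ADP detected by HTRF Transcreener, 665/615 ratio.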
VDR inh: blocks the human vitamin D receptor | VDR-SRC2-3 peptide fluorescence polarization, 2 h | Potency, µM, for inactives: max response, negative = inhibition, most hits filed as inhibitors | 0.93% of 400,000 active; note: potency is the fitted concentration of half-maximal effect
Target sequence (P11473 whole entry, looked up): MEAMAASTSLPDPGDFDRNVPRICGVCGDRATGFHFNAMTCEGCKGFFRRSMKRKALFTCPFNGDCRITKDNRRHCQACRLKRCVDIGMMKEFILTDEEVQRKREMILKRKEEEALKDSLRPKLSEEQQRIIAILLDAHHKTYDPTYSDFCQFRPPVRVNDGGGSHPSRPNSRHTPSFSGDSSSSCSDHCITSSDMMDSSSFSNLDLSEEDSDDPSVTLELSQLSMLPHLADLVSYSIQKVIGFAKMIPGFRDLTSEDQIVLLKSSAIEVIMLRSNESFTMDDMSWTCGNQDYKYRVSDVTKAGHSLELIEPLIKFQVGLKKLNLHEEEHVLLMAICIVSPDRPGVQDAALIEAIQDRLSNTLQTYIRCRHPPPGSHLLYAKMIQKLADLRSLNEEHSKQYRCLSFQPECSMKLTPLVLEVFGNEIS
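Two reagent solutions held at 4 deg C in the dark were dispensed, compounds pinned at 23 nl, and the mixture incubated 2 h at room temperature. Read-out: fluorescence polarization of VDR–SRC2-3 peptide binding.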
* = called active by the depositor; ? = inconclusive; · = no result given; [ ] = remark or other dose. Rows were chosen to be rich in hits. Some 10% of all compounds tested hit in one or more screens of this group. Unless noted, calls come from the whole dose curve; as a rule, active = well fitted curve in the direction sought with a large enough effect; inconclusive = small, poorly fitted or top-dose-only effect, or another doubt; inactive = no such curve, though single readings can be large; an effect the other way counts as inactive or inconclusive. Unless noted, % is set by controls: 0 for no effect and ±100 for the full control effect.

SMILES	G9a block	Sfp inh	PLK1 PBD block	MmCpn inh	CCT chaperon mod	VDR inh
Cn1c(SCC(=O)NNC(=S)Nc2ccccc2)nnc1-c1ccncc1	70.8µM*	8.3%	·	-0.8%	·	·
Cc1ccc(NC(=O)CSc2nnc(Cc3cccn3C)n2-c2ccc(F)cc2)cc1	?	-8.8%	1.7%	-1.9%	-5.4	?
CCOc1ccc2c(c1)-c1c(ssc1=S)C(C)(C)N2C	3.98µM*	-23.4%	?	-1.0%	1.9	-17.5%
CCCN(CCC)CCCNC(=O)C1CCC(CNS(=O)(=O)c2ccc(NC(C)=O)cc2)CC1 (stereo not drawn)	1.2%[59 µM]	·	·	·	·	7.4%
CC(=O)c1cccc(OC(=O)c2ccc3c(=O)n4c(nc3c2)CCC4)c1	7.08µM*	·	4.0%	1.9%	1.8	?
CC(=O)N1c2c(cc(Br)cc2S(=O)(=O)N2CCN(c3cccc(Cl)c3)CC2)CC1C (stereo not drawn)	-28.8%[59 µM]	·	·	·	·	-10.3%
O=C(NCCCN1CCOCC1)C(=O)NCC1OCCN1S(=O)(=O)c1ccc(Cl)cc1 (stereo not drawn)	·	·	-8.3%	·	-33.5*	·
COc1cccc(C(=O)N2CCN(C3CCC(c4ccccc4)CC3)CC2)c1 (stereo not drawn)	-138.1%[59 µM]	-26.4%	1.9%	-0.4%	-1.9	-3.9%
Cc1ccccc1/C=N/N1CCN(c2ccccc2)CC1	28.2µM*	-2.8%	-2.8%	1.5%	-0.3	10.6%
CCCOc1ccc(CNC(=O)C2CCN(c3nc4ccccc4nc3C(F)(F)F)CC2)cc1	-1.8%[59 µM]	·	·	·	·	5.7%
Cc1ccccc1OCc1nnc(SCC(=O)O)n1-c1cccc(Cl)c1	8.9%	14.3%	-19.0%	0.2%	-1.9	-0.7%
COc1ccc(-c2cc3nc(C)c(CCC(=O)Nc4ccc(F)cc4F)c(C)n3n2)c(OC)c1	3.6%[59 µM]	·	·	·	·	-2.0%
Cc1c(Cl)cccc1-n1ncc(C(=O)NC2CCCC2)c1C1CCN(C(=O)OC(C)(C)C)CC1	-9.9%[59 µM]	·	·	·	·	4.4%
O=C(CCCCn1c(=O)c2ccccc2n(CC(=O)Nc2ccc(F)cc2F)c1=O)NCCc1ccccc1	-12.3%[59 µM]	·	·	·	·	-5.6%
CCC(=O)Nc1ccc(C(=O)CSc2nnc(-c3ccc(O)cc3)n2CC2CCCO2)cc1 (stereo not drawn)	44.7µM*	79.4µM*	-12.5%	-0.8%	0.8	-3.2%
CCOc1cc(C(c2c(C)[nH][nH]c2=O)c2c(C)[nH][nH]c2=O)cc(Br)c1OC	-14.4%	11.3%	?	-0.8%	-4.4	-17.1%
Oc1ccc(Nc2nc(-c3ccc4ccccc4c3)cs2)cc1	?	-8.6%	·	-2.1%	·	·
Cc1c(N)c(C(C)(C)C)cc(C(C)(C)C)c1[N+](=O)[O-]	6.2%	9.0%	-3.8%	2.4%	1.7	-4.5%
CCCNC(=O)Cc1c(C)n(C(=O)c2ccc(Cl)cc2)c2ccc(OC)cc12	·	7.7%	-7.0%	-2.7%	-0.6	1.8%
COc1ccccc1CCNC(=O)CSc1ccc(-c2ccco2)nn1	28.2µM*	22.4µM*	-11.6%	-4.9%	0.1	-11.3%
O=C(Nc1nnc(SCc2ccccc2)s1)c1cccc([N+](=O)[O-])c1	79.4µM*	7.0%	-11.6%	-0.9%	-2.2	-7.0%
O=C(NNS(=O)(=O)c1ccc(Cl)cc1)c1cccc(S(=O)(=O)N2CCOCC2)c1	?	2.1%	-5.6%	0.1%	-0.9	-5.7%
O=C(COC(=O)c1c[nH]c(=O)[nH]c1=O)Nc1ccccc1F	?	70.8µM*	-16.3%	2.6%	-3.1	2.4%
Cc1cc(C)cc(OCC(=O)OCCN2C(=O)c3ccccc3C2=O)c1	56.2µM*	-19.8%	-17.2%	-3.6%	-1.3	5.0%
O=C(COc1ccc(S(=O)(=O)NCc2ccccc2)cc1Cl)NCc1ccccn1	44.7µM*	?	-22.8%	-0.6%	-3.9	7.4%
SMILES	G9a block	Sfp inh	PLK1 PBD block	MmCpn inh	CCT chaperon mod	VDR inh
CCN1CCN(C(=O)c2cc(S(=O)(=O)Nc3ccc(S(C)(=O)=O)cc3)ccc2Cl)CC1	50.1µM*	15.4%	-6.7%	1.5%	2.7	5.1%
Cc1ccc(N=Nc2ccc3ccccc3c2O)cc1	2µM*	-4.4%	?	-2.2%	-3.2	10.5%
COc1ccccc1CNC(=O)c1cccnc1	23.9%	17.3%	-10.9%	-0.6%	-1.2	1.0%
COc1ccc(CCNC(=O)CCn2cccc2)cc1OC	10.5%[59 µM]	16.6%	-1.4%	-0.4%	0.8	10.7%
O=S(=O)(Nc1ccc(O)c(NS(=O)(=O)c2ccccc2)c1)c1ccccc1	0.316µM*	39.8µM*	-9.9%	-7.8%	0.1	5.1%
Oc1ccc(N2CCN(CC(O)c3ccccc3)CC2)cc1 (stereo not drawn)	8.91µM*	50.1µM*	-3.0%	-3.7%	1.2	9.1%
O=C1c2ccccc2C(=O)c2c1ccc(C(=O)N1CCCCC1)c2NCCO	18.3%[59 µM]	13.5%	-5.4%	1.0%	-5.2	6.1%
CC(C)Oc1ccc(C(=O)N(Cc2ccco2)c2ccccn2)cc1	3.5%[59 µM]	·	·	·	·	4.5%
COc1ccc(NC(=O)CN(C)C(=O)c2cc3c(s2)CCCCC3)cc1	?	6.4%	3.0%	-1.0%	0.4	-15.1%
Cc1ccccc1Nc1c(-c2c(F)cccc2Cl)nc2ccc(Br)cn12	-21.8%[59 µM]	·	·	·	·	-11.8%
O=C1CN(C(=O)CNCc2ccccc2)c2ccccc2N1	35.5µM*	-4.1%	-10.0%	-3.3%	1.3	-4.3%
COCOc1ccc(OC)cc1C(=O)/C=C/c1ccc(OC)c(Br)c1	·	-3.5%	·	·	·	39.8µM*
O=C(Nc1cccs1)Nc1c(F)c(F)c(F)c(F)c1F	25.3%[59 µM]	44.7µM*	9.2%	0.5%	0.1	-6.7%
O=C(Nc1ccc(F)cc1)C1CCN(c2nc3ccccc3n3cccc23)CC1	?	·	·	·	·	-6.1%
C/C(=C\c1ccco1)C1C(C#N)=C(N)Oc2n[nH]c(-c3ccccc3)c21 (stereo not drawn)	?	79.4µM*	-23.7%	-0.2%	-1.8	-10.0%
CNc1nc(-c2c(C)[nH]c3ccc(OC)cc23)cs1	39.8µM*	-5.3%	-12.0%	-1.0%	-1.7	-4.0%
COc1ccc(OC)c(C(=O)CSc2nc3ncccc3[nH]2)c1	50.1µM*	-12.8%	-20.6%	0.7%	-1.7	?
Cc1nc2sc(C(N)=O)c(N)c2c(C)c1CC(=O)c1ccccc1	14.1µM*	-14.9%	-17.1%	-7.4%	3.4	2.9%
COc1cccc(NC(=O)C2CCCN(c3ncnc4onc(-c5ccc(F)cc5)c34)C2)c1 (stereo not drawn)	4.4%[59 µM]	·	·	·	·	8.7%
CCCOC(=O)C1[C@H]2C(=O)N(Cc3ccco3)C[C@]23C=C[C@H]1O3 (stereo partly drawn)	50.1µM*	?	-9.2%	-1.3%	-1.7	-6.3%
COc1ccc(S(=O)(=O)c2c(Nc3c(C)cccc3C)sc(C(=O)c3ccc(F)cc3)c2N)cc1	0.3%[59 µM]	·	·	·	·	3.7%
